# Screening results from PubChem.
# In the library only some 3.6% were active in any assay of this set; here they are far more common.
# mHTT CaM bind = disrupts binding of mutant huntingtin to calmodulin | P42858 | 190,000 tested, 3.6% active | inhibition, % at 15 µM | AlphaScreen His-mHTT/GST-CaM binding, luminescence;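 also: 0% = both proteins with DMSO and 100% = one protein alone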
# Pf apPOL block = Pf-apPOL DNA polymerase inhibition; Recombinant Pf-apPOL, molecular beacon fluorescence, 1.5 h; inhibition, % at 10 µM; 210,000 tested, 0.25% active; AID 1794808
# Numbers without * were called inactive; i = inactive; . = not tested or not shown; ! = a repeat was not active. Rule as the data show it: active = inhibition above about 50%; inactive = the rest.
SMILES,mHTT CaM bind,Pf apPOL block
COc1cc(C=O)ccc1OCCOc1cccc(C)c1C,-10.0,-6.2
Cc1nnc(NC(=O)CCN2C(=O)c3ccccc3C2=O)s1,-0.1,-2.9
N#CC1=C(N)Oc2n[nH]c(C34CC5CC(CC(C5)C3)C4)c2C1c1cccs1 (stereo unspecified),55.0*,-3.0
C=CCn1c(=O)c2c(ncn2CC=C)n(-c2cccc(Cl)c2)c1=O,-1.0,1.7
CCSc1nnc(NC(=O)CSc2nnc(CNC(=O)c3ccco3)o2)s1,-9.2,4.8
CCN1CCN(C(=O)C(C)C2CCN(S(=O)(=O)c3c(C)noc3C)CC2)CC1 (stereo unspecified),-9.4,-2.4
O=C(CSc1nnc(-c2ccco2)o1)Nc1cccc([N+](=O)[O-])c1,-5.8,-3.3
O=C1[C@H](Cc2ccccc2)NCCCC[C@@H](c2ccco2)N1Cc1ccccc1,26.9,-3.3
CC(NC(=O)Nc1ccc(Cl)c(Cl)c1)c1ccccc1 (stereo unspecified),72.9*,-0.8
N#CSC(C#N)Cc1ccc([N+](=O)[O-])cc1 (stereo unspecified),59.9*,-0.6
COc1cccc(C(=O)N2CCCC3(C2)NC(=O)N(Cc2cc(C)ccc2C)C3=O)c1 (stereo unspecified),4.3,-1.7
O=C(O)CSc1nnc(-c2ccc(Cl)cc2)n1-c1ccccc1,-8.9,-0.7
CCOc1ccc(C2=Nn3c(nnc3-c3cccc(F)c3)SC2)cc1,-2.0,-3.7
COc1ccc(-c2nc3cccnc3n2C2CCN(C(=O)NCc3ccc(F)cc3)C2)cc1 (stereo unspecified),77.2*,1.2
COc1ccc(C(CCN2CCCCC2)c2c(O)cc(OC)cc2OC)cc1 (stereo unspecified),-1.0,-8.4
COc1ccc(NC(=O)C(=O)NCCN2CCN(C(=O)c3c(F)cccc3F)CC2)cc1,-3.2,9.6
Cc1ccc(CNC(=O)CN2CCc3ccccc3C2C(=O)N2CCC(C)CC2)cc1C (stereo unspecified),-1.0,-1.1
OCCNc1nc(Cl)nc(Nc2ccc(I)cc2)n1,10.0,-3.7
c1cncc(C2Oc3ccccc3C3CC(c4cccs4)=NN32)c1 (stereo unspecified),25.0,-36.7
CCOc1ccc2nc(Cl)c(C3CC(c4ccc(OC)cc4)=NN3C(=O)c3ccco3)cc2c1 (stereo unspecified),7.0,-7.7
CN(C(=O)c1cc2n(n1)C(C(F)(F)F)CC(c1cccs1)N2)C1CCCCC1 (stereo unspecified),39.0,-3.9
COc1ccc2c(c1)C(C)=CC(C)(C)N2,94.0*!,-4.3
CCn1ccc2oc(C)c(C(=O)N3CCN(c4cc(C)ccc4C)CC3)c2c1=O,84.9*,-1.7
COc1cc([N+](=O)[O-])cc(C=Nc2cccc(Cl)c2Cl)c1O,10.0,8.0
CC(C)c1cc(C2CCCN2C(=O)Nc2cccc(F)c2)on1 (stereo unspecified),-8.2,0.0
SMILES,mHTT CaM bind,Pf apPOL block
CCN1C(=O)/C(=C2\C=Cc3ccccc3N2CC)SC1=Nc1ccccc1,97.0*,-2.2
CC(C)CCNC(=O)CN1CCN(C(=O)Nc2ccc(Cl)cc2)CC1=O,-2.9,-0.6
Cc1ccc(S(=O)(=O)N2CCSC2c2ccccc2Cl)c(C)c1 (stereo unspecified),-55.0,-3.7
COC(=O)COc1ccc2c(c1C)OC(=Cc1ccc3c(c1)OCO3)C2=O,3.4,-2.8
COc1cc(CNc2cccc(F)c2)c([N+](=O)[O-])cc1OC,60.7*,-2.1
Cn1c2c(c(=O)n(C)c1=O)C(c1ccc([N+](=O)[O-])cc1)C1=C(N2)c2ccccc2C1=O (stereo unspecified),-4.0,-4.1
Cn1cnc2cc(NCc3nc4ccccc4n3Cc3ccccc3)ccc21,87.9*!,-2.0
CCOc1ccc(S(=O)(=O)N=C2C=CC(=O)c3ccccc32)cc1,72.0*,-4.4
Cc1ccc(-n2nc3c(c2NC(=O)c2ccco2)CSC3)c(C)c1,52.0*,-9.8
CC(=O)NC(c1ccccc1Cl)c1cc(Cl)c2cccnc2c1O (stereo unspecified),95.0*,7.7
CC(=O)C1=C(C)NC(SCC(=O)c2ccc([N+](=O)[O-])cc2)=C(C#N)C1c1ccccc1Cl (stereo unspecified),60.9*,-18.1
COc1ccccc1-c1nc(C2CCCN(C(=O)c3ccc(F)c(F)c3)C2)no1 (stereo unspecified),4.3,-2.8
CC1(C)CC(=O)C2=C(C1)NC1=C(C(=O)c3ccccc31)C2c1cc([N+](=O)[O-])ccc1O (stereo unspecified),63.0*,4.2
Cc1ccc(-c2csc(Nc3ccc(F)cc3)n2)cc1C,14.5,-5.8
CC1=CC(=O)C(C(C)C)=C/C1=N\OC(=O)c1ccccc1C,i,1.7
CCOc1ccccc1C(=O)Nc1nnc(SCC)s1,-4.6,5.1
COc1ccc(C(=O)N2CC(CN(C)C)C3(CCOCC3)C2)cc1F (stereo unspecified),2.3,-13.3
Cc1ccc(NC(=O)Cn2nc(-c3ccc([N+](=O)[O-])cc3)ccc2=O)cc1F,31.8,-2.9
COc1ccccc1-c1nc(C2CCCN(C(=O)c3cccnc3SC)C2)no1 (stereo unspecified),2.7,-5.3
CC(=O)N(C1=C(N2CCCCC2)C(=O)c2ccccc2C1=O)c1ccccc1C,27.1,-12.2
CCCNc1cc(N2CCC(CCC(=O)Nc3cc(C)ccc3OC)CC2)ncn1,58.8*,-6.1
O=c1nc(/C=C/c2ccc(-c3ccc(Br)cc3)o2)cc(C(F)(F)F)[nH]1,99.0*,-4.2
O=C(O)/C=C/c1cccc(N=Cc2ccc(N3CCOCC3)cc2)c1,-6.0,1.6
COCCN=C1Nc2ccccc2NC12CCCN(C(=O)c1ccc(OC)c(OC)c1)C2 (stereo unspecified),5.6,-0.8
O=C(N=c1sccn1Cc1ccc(C(=O)N2CCCC2)cc1)c1ccccc1F,7.4,58.5*
SMILES,mHTT CaM bind,Pf apPOL block
COC(=O)Oc1c(Br)cc2oc(=O)sc2c1[N+](=O)[O-],85.9*,-0.2
COc1cccc(N=Cc2ccc(O)c3c2OC(N)=C(C#N)C3c2ccccc2[N+](=O)[O-])c1 (stereo unspecified),95.0*,-4.5
COc1ccc(OC)c(COCC(O)CN(C)C)c1 (stereo unspecified),5.2,-8.9
Cc1ccc(/C=C2\N=C(c3cccc(F)c3)OC2=O)cc1,6.0,63.3*
COc1ccc(C2CC(=O)Nc3n[nH]c(-c4ccccc4)c32)cc1OC (stereo unspecified),8.7,-4.8
Cc1c(CCC#N)c(-n2ccnc2C)n2c(nc3ccccc32)c1C#N,-2.0,-2.5
COc1cc(/C=C2\C(=O)ON=C2C)cc(Br)c1O,10.0,12.1
FC(F)Oc1ccccc1C1C=C(c2ccc(I)cc2)Nc2ncnn21 (stereo unspecified),-1.0,3.4
Cc1cccc(NC(c2cccc(F)c2)c2ccc3cccnc3c2O)n1 (stereo unspecified),99.0*,-44.5
O=C(NCc1ccccc1C(F)(F)F)C1CCN(c2cnc3nccnc3c2)CC1,0.4,-3.9
FC(F)(F)c1cccc(-c2noc(-c3cccs3)n2)c1,-81.0,-4.9
COc1ccc(C(O)=Cc2nc3ccc([N+](=O)[O-])cc3oc2=O)cc1OC,15.0,-10.0
O=Cc1cc(OCc2ccccc2)ccc1O,76.4*,-3.3
Cc1nc(NC2CCCCC2)c2c(C)noc2n1,-4.7,0.8
CCOc1ccc(CN2CCN(C3CCCC3)CC2)cc1,3.8,-8.0
CC1(C)[C@@H]2CCC1(CS(N)(=O)=O)C(=O)C2,-2.8,.
CC1CCN(C(=O)C2CC(=O)N(CCc3c[nH]c4ccc(F)cc34)C2)CC1 (stereo unspecified),19.3,-0.3
COc1ccc(/C=C2/N=C(c3ccccc3Cl)OC2=O)cc1OC,4.0,-6.6
Cc1oc(C(=O)O)cc1CN1CCOCC1,2.7,2.8
Cc1cc(OCC(=O)Nc2cc(F)ccc2C)nc(N2CCCCC2)n1,16.9,0.9
CN(C)/C=C1/C(=O)N(c2c(Cl)cccc2Cl)c2ccc([N+](=O)[O-])cc21,11.0,0.6
O=C1CSC(c2cn(-c3ccccc3)nc2-c2cccnc2)N1Cc1ccccc1 (stereo unspecified),28.0,-36.4
CCOc1cc(/C=C(\C#N)c2nc3ccc(C)cc3[nH]2)cc(Cl)c1O,84.0*,-2.8
N#CC1=C(N)N(c2cccc(Br)c2)C2=C(C(=O)CCC2)C1c1cccs1 (stereo unspecified),68.0*,1.5
